# ChEMBL document CHEMBL4513216, “Probing the Open Global Health Chemical Diversity Library for Multistage-Active Starting Points for Next-Generation Antimalarials” (ACS Infect Dis, 2020)
# Screen size: about 69,000 compounds; about 8,600 (12%) showed an effect of 50% or more. Only a selection was taken, and strong results are over-represented in it overall.
# Test system: Plasmodium berghei
# Test: Screen against P. berghei liver stage (PbLuc), transformed with Luciferase, at 10uM
# Type: functional, HepG2
# Conditions: tested at 10 uM
row,SMILES,INHIBITION [%]
1,O=C(N[C@@H]1CN(Cc2cccs2)[C@@H]2CCCO[C@@H]21)c1cscn1,-17.1
2,Cc1nc(CN(C)C2CCN(Cc3c(C)noc3C)C2)no1 (centres undefined),21.5
3,O=C(c1sccc1Cl)N1CCC(Cn2cc(CO)nn2)CC1,10.7
4,COc1ccc(C2=Nn3c(CN)nnc3-c3ccccc3C2)cc1,64
5,O=S(=O)(NC1=NCN(CCc2cccs2)CN1)c1ccc(Cl)cc1,17
6,O=C(c1ccccc1F)N1CC2(CCNCC2)c2cc(Cl)ccc21,-27
7,CC(C)C(=O)Nc1cccc(CNC(=O)CSCc2ccccn2)c1,24.2
8,COc1cccc2c1ccn2CCC(=O)N1CCCC(C(=O)O)C1 (centres undefined),-22.9
9,C[C@@H]1CN(S(=O)(=O)c2ccc(F)cc2Cl)C[C@]1(C)O,5.94
10,CC(C)N(CC(N)=O)Cc1csc(C(C)(C)C)n1,-7.31
11,O=C(Cc1cccs1)NCC1(O)CCSC1 (centres undefined),54.8
12,Cc1cc2c(=O)n3c(nc2s1)CCN(C(=O)c1cn(C)nc1C)CC3,14.7
13,Cc1ccc(CN2Cc3c(C(=O)N4CCCC4)nn(C)c3C2)s1,-30.6
14,CC(C)(C)c1nc(CN2CCOC(Cn3cncn3)C2)cs1 (centres undefined),44.3
15,N#Cc1cccc(OC23CCCN(CC2)C3)c1 (centres undefined),21.2
16,CNC(=O)CCC(=O)N1CCOC(c2ccc3cc(OC)ccc3c2)C1 (centres undefined),78.15
17,NC(=O)CCSCc1ccc(Br)c(F)c1,52.8
18,CN(C)C1CCCN(C(=O)c2cccc(-c3ncc[nH]3)c2)CC1 (centres undefined),12.8
19,c1cncc(C2=NOC3(CCN(Cc4c[nH]c5ccccc45)CC3)C2)c1,44.1
20,COCCNC(=O)c1cc2c(nc1O)CC(c1cccs1)CC2=O (centres undefined),55.2
21,CN1CCCC(CCC(=O)NCCCn2ncc3ccccc32)C1 (centres undefined),17
22,CC(=O)NCC(=O)N1CCn2cc(CN3CCN(C)CC3)nc2C1,43.5
23,CN1CCc2[nH]cnc2C12CCN(C(=O)CCc1cccs1)CC2,31.9
24,Cc1noc([C@@]23CCO[C@@H]2CCN(C(=O)c2c(C)noc2C)C3)n1,28.2
25,COCC1CN(CCc2ccc(OC)c(OC)c2)Cc2c1cnn2C (centres undefined),53.9
26,Cn1cc(CN2Cc3c(cnn3C)C(COCC3CC3)C2)cn1 (centres undefined),47.9

row,SMILES,INHIBITION [%]
1,COCCO[C@H]1CCN(c2cc(OC)ncn2)[C@H]1Cc1cnn(C)c1,76.2
2,Cn1cncc1C(=O)N1C[C@@H]2CCN(c3cnccn3)C[C@@H]2C1,56.6
3,O=C(CN(C1=NCCCC1)c1ccccc1)c1ccc(OC(F)F)cc1,30.8
4,CCc1nnsc1C(=O)NC1CCN(CCOc2ccc(Br)cc2)CC1,80
5,Cc1ccc(S(=O)(=O)NC(=O)CCC2CCCO2)cc1 (centres undefined),-7.35
6,Cn1cnnc1SCCCNC(=O)Nc1ncccn1,4.66
7,CCc1cccc(NC(=O)CCN2CC=C(c3cnn(C)c3)CC2)c1,0.348
8,c1ccc(-c2ccc3nc(C4CCN(CC5CC5)CC4)nn3c2)cc1,6.8
9,Cc1noc([C@H]2COC[C@H]3CN(C(=O)Cc4cccc(F)c4)C[C@H]32)n1,38.5
10,CN(C)c1nccc(C2CCN(C3CCCCC3O)CC2)n1 (centres undefined),27.6
11,O=C(NCC1CC1)C1CSCN1S(=O)(=O)c1ccccc1F (centres undefined),26.6
12,CCN1CCN(C(=O)c2ccc3c(c2)CCCN3)[C@H]2CS(=O)(=O)C[C@H]21,33.2
13,c1ccc(-c2nnc([C@H]3CCN(C4CCOCC4)C3)o2)cc1,18.4
14,CCn1c(C)cc(C(=O)N2CCc3nnc(N)cc3C2)c1C,68.8
15,c1cncc(OCc2nnn3c2CN(Cc2ccsc2)CCC3)c1,16.6
16,Cc1nc(CNC(=O)NC(C)c2ccc3c(c2)OCCCO3)cs1 (centres undefined),1.04
17,Cc1cnc(C)c(N2C[C@H]3OC(=O)N(C4CCCC4)[C@H]3C2)n1,68.1
18,CNC(=O)NCC1CCC2(CCN(C(=O)c3ccccn3)CC2)CO1 (centres undefined),35.8
19,CCNC(=O)C1CCCN(c2ccc(C#N)cc2C(F)(F)F)C1 (centres undefined),26.3
20,CC(C)(C)c1nnnn1CC(=O)N(CCC#N)c1ccccc1,65.6
21,CC(=O)N1CCCC1c1nnn2cc(Nc3ccccc3)ccc12 (centres undefined),2.41
22,C[C@H]1C[C@H]2CN(C(=O)CCOc3ccccc3)CC[C@H]2O1,27.6
23,O=C(c1cnc(O)c(Cl)c1)N1CCCC(c2nccs2)C1 (centres undefined),26.9
24,CC(NC1(CNC(=O)CC(C)(C)C)CCOCC1)c1ccccc1 (centres undefined),-6.75
25,CC(C)NCc1cc2n(n1)CCN(C1CCCCC1)C2,14.9
26,Cc1cc(C)c(-n2cc(CCO)cn2)cc1C,-50.3

row,SMILES,INHIBITION [%]
1,COc1ccccc1CNC(=O)COc1c(C)n(C)ccc1=O,53.6
2,CN(C)c1nccc(C2CCCCN2Cc2cnn3cccnc23)n1 (centres undefined),-29.9
3,CC(CNC(=O)c1ccc(=O)[nH]n1)N1CCc2ccccc21 (centres undefined),53
4,CCOc1ncccc1NC(=O)c1cc(C)sc1C,-8.66
5,Cc1nc(N2CCC(C(O)c3nccn3C)CC2)c2cccnc2n1 (centres undefined),-11.6
6,Cc1nn(C)c(C)c1CC(=O)N1CCCC(n2ccnc2)C1 (centres undefined),44.3
7,NC(=O)C1CCN(C(=O)Cc2cnc(-c3c(Cl)cccc3Cl)s2)CC1,37.9
8,COC(=O)c1ccc(N2CCN(C(=O)c3cnn(C)c3)C(C)C2)cc1 (centres undefined),63.6
9,O=C1CCCN1Cc1ncn2c1CN(C(=O)NC1CCCC1)CCC2,-56.2
10,COCCCNc1nc(CNC(=O)C2CCC2)cc(-c2ccco2)n1,-3.34
11,CCc1nnc(Nc2cc(C)nc(C3CCN(c4cnccn4)C3)n2)s1 (centres undefined),32.3
12,Cc1n[nH]c(C)c1C1COCCN1C(=O)c1ccc2c(c1)CCO2 (centres undefined),32.125
13,CC(C)Cn1cncc1-c1nc2c([nH]1)CC(C)(C)CNC2=O,-109
14,CC(=O)N1CCN([C@@H]2CN(C(=O)c3ccccc3)C[C@H]2O)CC1,11.8
15,CN(C)CCN1CCO[C@H]2CN(C(=O)c3ccsc3)C[C@H]21,6.67
16,Cc1nnc([C@]23COC[C@H]2CN(Cc2nccs2)C3)o1,9.79
17,CCOC(=O)N1CC(C)=C(C)CN1C(=O)Nc1ccc(Cl)c(Cl)c1,13
18,COCCC(=O)N1C[C@@H](O)[C@H](N2CCN(c3ccccc3)CC2)C1,16.5
19,CC(O)CN1CCN(C(=O)c2ccc(CN(C)C)cc2)CC1 (centres undefined),10
20,Cc1ccc(Cn2nc(C)c3c(C(=O)O)c(Cl)c(C)nc32)cc1,3.52
21,CCCc1noc(C2CCCCN2C(=O)C2CCCC2)n1 (centres undefined),-11.7
22,COc1ccc2c(c1)C(C(=O)NCCN1CCNC1=O)CC(=O)N2 (centres undefined),5.36
23,c1c(CN2CCCC2)nc2n1CCN(C1CCOCC1)C2,54.4
24,O=C(CCc1ccc2c(c1)CCO2)Nc1nnn[nH]1,28.6
25,O=S(=O)(c1ccccc1)N1C[C@@H]2COC[C@]2(CN2CCOCC2)C1,9.79
26,COc1cccc(OCCN2CC[C@@](O)(C3CCOCC3)[C@H](C)C2)c1,49.3

row,SMILES,INHIBITION [%]
1,O=C(CC1CCC1)N1CCCC(CO)(CC2CC2)C1 (centres undefined),22.1
2,Cc1nc(N)sc1C(=O)N[C@H]1CN(CCO)C[C@@H]1C1CC1,12
3,CCCc1nnc(N2CCC3(CCC(=O)N(C)C3)CC2)o1,47.2
4,COc1ccc(C2SCC(=O)Nc3ccsc32)cc1OC (centres undefined),3.68
5,Cn1cc(C(=O)O)c(-c2ccc(F)cc2F)n1,18
6,Cc1c(F)cccc1S(=O)(=O)N(C)CC(C)O (centres undefined),-37.6
7,CO[C@H]1CN(C(=O)c2cccc(C)n2)CC[C@@]12CCCO2,21.7
8,O=C(Cc1cccs1)N1CCCC(CNS(=O)(=O)Cc2ccccc2)C1 (centres undefined),73.6
9,O=C(c1cccnc1)N1C[C@H]2CC[C@@H](C1)N(Cc1cc(F)ccc1F)C2,19.2
10,O=C(NCc1ccc2nonc2c1)C1CCN(C(=O)C2CCC2)CC1,-119
11,Cc1cccc(CN2CC[C@@H]3[C@@H]2CCN3Cc2cccs2)n1,33.1
12,O=C(Cc1ccccc1)N1CCC2(CC(=O)N(c3cccc(F)c3)C2)C1 (centres undefined),5.65
13,Cc1cc(C)n(CC2CN(CCOc3ccc(C#N)cc3)CCO2)n1 (centres undefined),51.1
14,O=C(CCn1cnc2cc(F)c(F)cc21)N1CCN(C2CC2)CC1,-27.6
15,Cc1nccn1-c1ccc(=O)n(CCNC(=O)Cc2ccccc2)n1,13.8
16,CNC(=O)C(C)(C)N1CCC[C@H]1C(=O)NCCN(C)C,49.4
17,COCC1CN(Cc2ccoc2)Cc2nn(CC3CC3)cc21 (centres undefined),1.9
18,Cn1nccc1CN1CCOC(c2cccc(-c3cncnc3)n2)C1 (centres undefined),16.55
19,c1ccc(-c2nc(CN3CCOC(Cn4cncn4)C3)cs2)cc1 (centres undefined),18.2
20,O=C(Cc1ccccn1)N1CCC2(CC1)CN(CC1CC1)C(=O)CO2,15.3
21,NCC1Cc2cc(Cl)cc(-c3cncc(C(=O)N4CCCCC4)n3)c2O1 (centres undefined),24.8
22,CC(C)CCn1[nH]c(CNc2ccc(F)cc2)nc1=O,15.1
23,O=S(=O)(CCNCc1ccc2c(c1)CCO2)N1CCOCC1,-3.19
24,O=C(CCC1CCCO1)NS(=O)(=O)c1ccc(Cl)cc1 (centres undefined),-11.4
25,Cc1cc(C(=O)N2CCc3nnc(N(C)C)cc3C2)c(C)n1C1CC1,19.4
26,O=C(Cc1cccs1)N1C[C@H]2CN(CC3CCCO3)CC[C@H]2C1 (some centres undefined),30.3
